Screens from PubChem BioAssay.
Mdm2-MdmX inh = disrupts the human Mdm2-MdmX interaction. O15151+Q00987. SaOS-2 split-luciferase Mdm2/MdmX complementation, luminescence. inhibition, % at 8 µM. actives 3% (n = 330,000). AID 485346;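 active means inhibition of at least 50% at 8 µM in the primary screen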
Target sequence (O15151 whole entry, looked up): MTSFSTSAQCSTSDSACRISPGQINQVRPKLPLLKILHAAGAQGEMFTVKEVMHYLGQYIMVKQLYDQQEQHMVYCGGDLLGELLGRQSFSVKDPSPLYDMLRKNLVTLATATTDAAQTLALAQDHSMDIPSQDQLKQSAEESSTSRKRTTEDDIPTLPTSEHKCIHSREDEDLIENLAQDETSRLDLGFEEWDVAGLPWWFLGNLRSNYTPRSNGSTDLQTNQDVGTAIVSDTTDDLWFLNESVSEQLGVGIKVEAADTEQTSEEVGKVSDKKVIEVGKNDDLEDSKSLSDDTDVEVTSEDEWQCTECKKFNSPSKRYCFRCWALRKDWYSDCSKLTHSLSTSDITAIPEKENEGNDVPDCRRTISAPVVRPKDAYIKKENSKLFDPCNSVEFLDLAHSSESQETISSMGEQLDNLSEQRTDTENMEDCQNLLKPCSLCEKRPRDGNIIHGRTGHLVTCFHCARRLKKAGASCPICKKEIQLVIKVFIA
Target sequence (Q00987 whole entry, looked up): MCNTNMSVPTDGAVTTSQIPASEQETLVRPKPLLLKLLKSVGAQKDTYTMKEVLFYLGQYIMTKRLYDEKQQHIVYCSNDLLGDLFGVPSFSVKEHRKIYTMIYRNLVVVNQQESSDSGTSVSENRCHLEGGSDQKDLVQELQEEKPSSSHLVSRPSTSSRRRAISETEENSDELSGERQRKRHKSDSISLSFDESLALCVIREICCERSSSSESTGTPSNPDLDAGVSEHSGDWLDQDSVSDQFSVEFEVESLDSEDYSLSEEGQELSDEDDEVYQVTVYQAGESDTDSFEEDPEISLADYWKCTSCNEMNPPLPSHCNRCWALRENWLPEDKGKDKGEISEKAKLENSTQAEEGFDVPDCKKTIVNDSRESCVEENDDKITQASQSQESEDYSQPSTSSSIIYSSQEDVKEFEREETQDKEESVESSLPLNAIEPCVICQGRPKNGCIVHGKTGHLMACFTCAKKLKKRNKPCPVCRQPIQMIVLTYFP
697 NFkB inh = lowers PMA/ionomycin-induced NF-kB signal in 697 B cells | 697 B-cell NF-kB luciferase reporter, 16 h | inhibition, % at 4 µM | actives 0.33% (n = 330,000); in the data active means inhibition above about 35%
Beta cell apopt = beta cell apoptosis inhibition; INS-1E cytokine-induced death, ATP luminescence, 48 h; percent of positive-control rescue, neutral wells zero; protection from apoptosis, % (test concentration not listed); actives 0.8% (n = 300,000);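 active means Every replicate reaches about 75%, or at least half do and their mean reaches it too, limit read from the data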;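 further: 0% = cytokine-treated negative control wells and 100% = positive control rescue; higher means more ATP so stronger rescue from cytokine killing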
Gli-Sufu antag = blocks Gli-Sufu signaling in a luciferase reporter. actives 0.74% (n = 340,000). Sufu-KO-LIGHT fibroblasts, Gli luciferase reporter luminescence. inhibition, % at 5 µM;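 active means inhibition above about 55%, limit read from the data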;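 further: 0% = DMSO-treated cells and 100% = wells with medium but no cells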
Jurkat NFkB inh = inhibitors of the PMA/ionomycin-induced NF-kB reporter in Jurkat cells. PMA/ionomycin-induced NF-kB luciferase reporter, luminescence. inhibition, % at 4 µM. actives 0.53% (n = 330,000). AID 435003; in the data active means inhibition above about 50%
697 NFkB conf = lowers PMA/ionomycin-induced NF-kB signal in 697 B cells. AID 449746. inhibition, % at 4 µM. actives 35% (n = 2,000). shares compounds with 697 NFkB inh. 697 B-cell NF-kB luciferase, 16 h; in the data active means inhibition mostly above about 28%, no sharp cut-off; inactive means mostly below about 22%
Numbers without * were called inactive. Most compounds without a hit are left out; they make up all but 4% or so of the library.

COCc1cc(=O)n2[nH]cc(-c3ccccc3)c2n1 was read as Mdm2-MdmX inh 7, 697 NFkB inh -24, Beta cell apopt 7, Gli-Sufu antag -7 and Jurkat NFkB inh -17.
Screening Cc1cccc(/C=C2\CCC(=C3SCCCS3)C2=O)c1 returned Mdm2-MdmX inh 23, 697 NFkB inh -319, Beta cell apopt 5, Gli-Sufu antag -60, Jurkat NFkB inh -119 and 697 NFkB conf -358.
CCOC(=O)c1cnc(-n2nc(C)cc2C)nc1Nc1ccc(C)cc1 was read as Gli-Sufu antag 4.
For CCOC(=O)CCSCC(=O)N1N=C(c2cccs2)CC1c1ccc(C)cc1 (configuration not stated) the results were Mdm2-MdmX inh 5, 697 NFkB inh 10, Beta cell apopt 1, Gli-Sufu antag 0 and Jurkat NFkB inh -10.
COc1ccc(OCc2cccc(C(=O)NN)c2)cc1 was read as Mdm2-MdmX inh -14, 697 NFkB inh 68*, Beta cell apopt -6, Gli-Sufu antag -155, Jurkat NFkB inh 6 and 697 NFkB conf 29*.
Cc1ccc(-c2nnc3n2N=C(c2ccccc2)CS3)cc1 was read as Mdm2-MdmX inh -1, 697 NFkB inh 13, Beta cell apopt 5, Gli-Sufu antag 0 and Jurkat NFkB inh 7.
`O=C(N/N=C(\c1ccccc1)c1cccnc1)c1ccc(O)cc1` gave Mdm2-MdmX inh 13, 697 NFkB inh 18, Beta cell apopt -1, Gli-Sufu antag -16 and Jurkat NFkB inh -1.
Screening CC(=O)Nc1ccc2[nH]c(C)c(CC=C(Cl)Cl)c(=O)c2c1 returned Mdm2-MdmX inh -10, 697 NFkB inh 42*, Gli-Sufu antag 3, Jurkat NFkB inh -3 and 697 NFkB conf 15.
Screening Cc1[nH]c2ccccc2c1C(=O)CN1C(=O)NC2(CC(C)CC(C)(C)C2)C1=O (configuration not stated) returned Mdm2-MdmX inh 0, 697 NFkB inh 38*, Beta cell apopt 20, Gli-Sufu antag 11, Jurkat NFkB inh 16 and 697 NFkB conf 49*.
Cc1ccc(-c2nnn3c2nc(NCCc2ccc(S(N)(=O)=O)cc2)c2ccccc23)cc1 was read as Mdm2-MdmX inh 48, 697 NFkB inh 5, Beta cell apopt 8, Gli-Sufu antag 7 and Jurkat NFkB inh -13.
For Cc1ccc(/C=C2/Sc3ccc(C(=O)N4CCN(c5ccccn5)CC4)cc3NC2=O)cc1 the results were Mdm2-MdmX inh 12, 697 NFkB inh -30, Beta cell apopt -7, Gli-Sufu antag 2 and Jurkat NFkB inh -11.
For Cc1ccc(NC(=O)CN(C)C(=O)Cc2c(Cl)cccc2Cl)cc1 the results were Mdm2-MdmX inh -4, 697 NFkB inh 12, Beta cell apopt -1, Gli-Sufu antag 23 and Jurkat NFkB inh 11.
For Cc1[nH]n(-c2ccccc2)c(=O)c1N=Nc1cccc(Cl)c1 the results were Mdm2-MdmX inh -63, 697 NFkB inh -87, Beta cell apopt 1, Gli-Sufu antag -25 and Jurkat NFkB inh -78.
For CC(=O)N=c1sccn1CC(=O)c1ccc([N+](=O)[O-])cc1 the results were Mdm2-MdmX inh -9, 697 NFkB inh 36*, Beta cell apopt -6, Gli-Sufu antag 3, Jurkat NFkB inh 9 and 697 NFkB conf 19.
Screening Cc1ccccc1CNC(=O)C1CCCN(c2nnc(C)c3c(C)n(-c4ccccc4)nc23)C1 (configuration not stated) returned Mdm2-MdmX inh 33, 697 NFkB inh -78, Beta cell apopt 11, Gli-Sufu antag 35 and Jurkat NFkB inh -13.
For Cc1nc(-c2ccc(F)cc2)c(CC(=O)N2CCN(S(=O)(=O)c3cccc(Cl)c3)CC2)s1 the results were Mdm2-MdmX inh 21, 697 NFkB inh 10, Beta cell apopt 6, Gli-Sufu antag 6 and Jurkat NFkB inh 13.
Cc1c(CCC(=O)N2CCC(C(=O)O)(c3ccccc3)CC2)c(=O)oc2cc3oc4c(c3cc12)CCCC4 was read as Mdm2-MdmX inh -25, 697 NFkB inh 53*, Beta cell apopt 0, Gli-Sufu antag 9, Jurkat NFkB inh -1 and 697 NFkB conf 37*.
`Cc1cccc(C(=O)Nc2cccc3c2CCCC3)c1` gave Mdm2-MdmX inh 10, 697 NFkB inh -8, Beta cell apopt -1, Gli-Sufu antag 16 and Jurkat NFkB inh -5.
`CCCS(=O)(=O)Nc1cccc(-c2ccc3nnc(C)n3n2)c1` gave Mdm2-MdmX inh 8, 697 NFkB inh 39*, Beta cell apopt 0, Gli-Sufu antag 17, Jurkat NFkB inh 9 and 697 NFkB conf 39*.
`Cc1nn(C)c(C)c1N1C(=O)c2cccc3c(N)ccc(c23)C1=O` gave Beta cell apopt 2 and Gli-Sufu antag -3.
Screening C=CCNc1nc(-c2c(C)nc3sccn23)cs1 returned Mdm2-MdmX inh 10, 697 NFkB inh -44, Beta cell apopt 4, Gli-Sufu antag -2 and Jurkat NFkB inh -26.
Screening CN(C)c1ccnc(Nc2ccccc2)c1C#N returned Mdm2-MdmX inh -8, 697 NFkB inh 15, Beta cell apopt 2, Gli-Sufu antag -2 and Jurkat NFkB inh 0.
`COc1ccccc1CNC(=O)C1CCC(=O)N1C(C)C` (configuration not stated) gave Mdm2-MdmX inh -17, 697 NFkB inh -1, Beta cell apopt -10, Gli-Sufu antag 13 and Jurkat NFkB inh -14.
For COc1cccc(N2CCN(C(=O)CCC(=O)c3ccc(Cl)s3)CC2)c1 the results were Mdm2-MdmX inh -7, 697 NFkB inh 8, Beta cell apopt 0, Gli-Sufu antag -8 and Jurkat NFkB inh 6.
COC(=O)c1c(NC(=O)c2cccc([N+](=O)[O-])c2)sc(C(N)=O)c1C was read as Mdm2-MdmX inh 25, 697 NFkB inh 39*, Beta cell apopt 16, Gli-Sufu antag -16, Jurkat NFkB inh 16 and 697 NFkB conf 50*.
`Cc1ccc(C(=O)Oc2oc(-c3ccccc3)nc2C=Nc2ccc(N(C)C)cc2)cc1` gave Mdm2-MdmX inh -84, 697 NFkB inh 35*, Beta cell apopt -4, Gli-Sufu antag -34, Jurkat NFkB inh -70 and 697 NFkB conf 9.
Screening CCOc1cc(/C=C(/C#N)c2nc3ccccc3[nH]2)ccc1Oc1ccc([N+](=O)[O-])cn1 returned Mdm2-MdmX inh 49, 697 NFkB inh 40*, Beta cell apopt 24, Gli-Sufu antag 17, Jurkat NFkB inh 9 and 697 NFkB conf 7.
COC(=O)CNC(=O)CN(c1ccc(OC)cc1OC)S(=O)(=O)c1ccccc1 was read as Mdm2-MdmX inh 10, 697 NFkB inh 14, Beta cell apopt -5, Gli-Sufu antag -9 and Jurkat NFkB inh 0.
